# From the antibiotic and cytotoxicity screens of Wong et al. (2023)
# The campaign covered roughly 39,000 compounds. About 3,300 (8.5%) were called active. The list comes from a sample in which actives are over-represented; it also holds similar structures and randomly drawn compounds.
# System: HepG2
# Test: cytotoxicity call (relative viability < 0.9)
# Settings: 10 µM
row,SMILES,cytotoxicity call
1,O=C(C[C@@H]1CC[C@@H](NS(=O)(=O)c2ccccc2F)[C@@H](CO)O1)NCCCN1CCOCC1,inactive
2,Cc1noc(C)c1NC(=O)Nc1ccc2c(c1)C(=O)N([C@@H](C)CO)C[C@@H](C)[C@@H](CN(C)C(=O)NC1CCCCC1)OCCCC[C@@H](C)O2,inactive
3,C[C@H](CO)N1C[C@H](C)[C@@H](CN(C)Cc2ccc(C(=O)Nc3ccccc3N)cc2)Oc2ccc(NS(=O)(=O)c3ccc(Cl)cc3)cc2CC1=O,inactive
4,CCCC/C=C/[C@H]([C@@H](O)Cc1ccccc1)N(CC#Cc1ccccc1)Cc1ccccc1Br,inactive
5,O=C1NCCc2c(O)cccc21,inactive
6,C[C@H]1CN([C@@H](C)CO)C(=O)c2cc(NC(=O)Cn3cnnn3)ccc2O[C@@H]1CN(C)S(C)(=O)=O,inactive
7,Cc1ccc(S(=O)(=O)N(C)C[C@H]2Oc3ccc(NS(=O)(=O)c4cn(C)cn4)cc3C(=O)N([C@H](C)CO)C[C@H]2C)cc1,inactive
8,C[C@@H]1CN([C@H](C)CO)C(=O)Cc2cc(NC(=O)CCN3CCOCC3)ccc2O[C@@H]1CN(C)Cc1ccncc1,inactive
9,NNC(=S)Nc1cccc(F)c1,inactive
10,CCC(=O)c1ccc(Cl)s1,inactive
11,COCCOC(=O)N1C(=O)[C@@]2(c3cc(C#Cc4ccc(OC)cc4)ccc31)[C@H](c1ccc(OCCO)cc1)N1[C@H](c3ccccc3)[C@H](c3ccccc3)OC(=O)[C@H]1[C@@H]2C(N)=O,inactive
12,C[C@@H]1CCCCO[C@H](CN(C)C(=O)Nc2ccc(C(F)(F)F)cc2)[C@@H](C)CN([C@@H](C)CO)C(=O)c2cc(NC(=O)Nc3ccc(C(F)(F)F)cc3)ccc2O1,inactive
13,C[C@H](CO)N1C[C@H](C)[C@@H](CN(C)C(=O)Nc2cccc3ccccc23)OCc2cn(nn2)CCCC1=O,inactive
14,C[C@@H]1CN([C@H](C)CO)C(=O)c2cc(NC(=O)C3CCCCC3)ccc2O[C@@H](C)CCCCO[C@@H]1CN(C)C(=O)Nc1cccc2ccccc12,active
15,CC(C)NC(=O)Nc1ccc2c(c1)C(=O)N([C@H](C)CO)C[C@H](C)[C@@H](CN(C)Cc1ccc(Oc3ccccc3)cc1)O2,inactive
16,Cc1nc2c(=O)n(C)c(=O)n(C)c2nc1Cl,active
17,C[C@@H]1CC[C@@]2(OC1)O[C@H]1C[C@H]3[C@H]4CC=C5C[C@@H](O[C@@H]6O[C@H](CO)[C@@H](O[C@@H]7O[C@@H](C)[C@H](O)[C@@H](O)[C@H]7O[C@@H]7O[C@@H](C)[C@H](O)[C@@H](O)[C@H]7O)[C@H](O)[C@H]6O)CC[C@]5(C)[C@@H]4CC[C@]3(C)[C@H]1[C@@H]2C,active
18,C[C@@H]1CN([C@@H](C)CO)C(=O)c2cc(NS(=O)(=O)c3ccc(Cl)cc3)ccc2O[C@@H](C)CCCCO[C@@H]1CN(C)Cc1ccncc1,inactive
19,COc1ccc(S(=O)(=O)N(C)C[C@H]2OCCCC[C@@H](C)Oc3ccc(NC(=O)Nc4c(C)noc4C)cc3C(=O)N([C@H](C)CO)C[C@@H]2C)cc1,inactive
20,C[C@H]1CN([C@@H](C)CO)C(=O)c2cc(NC(=O)CCCN(C)C)ccc2O[C@H]1CN(C)Cc1ccc(Oc2ccccc2)cc1,active
21,COc1ccc(NC(=O)N(C)C[C@H]2OCCCC[C@@H](C)Oc3ccc(NC(=O)Cc4ccccc4)cc3C(=O)N([C@@H](C)CO)C[C@H]2C)cc1,inactive
22,C[C@@H]1CN([C@@H](C)CO)S(=O)(=O)c2ccc(C#Cc3ccncc3)cc2O[C@H]1CN(C)C(=O)C1CCC1,active
23,Cn1cnc(S(=O)(=O)N2CC[C@H](O)[C@@H]2Cc2cnn(C)c2)c1,inactive
24,C[C@H](CO)N1C[C@H](C)[C@@H](CN(C)C(=O)Nc2ccc3c(c2)OCO3)Oc2ncc(-c3cncnc3)cc2C1=O,active

row,SMILES,cytotoxicity call
1,C[C@@H]1CN([C@H](C)CO)C(=O)c2cc(C#CC3(O)CCCC3)cnc2O[C@H]1CN(C)S(=O)(=O)c1cccc(F)c1,inactive
2,CC(C)NC(=O)Nc1ccc2c(c1)C(=O)N([C@@H](C)CO)C[C@@H](C)[C@H](CN(C)C(=O)Nc1ccc(F)cc1)OCCCC[C@H](C)O2,inactive
3,CCN1CCN(C(=O)CN2C(=O)c3ccccc3S2(=O)=O)CC1,inactive
4,COCCNCc1ccc(-c2cc3nccc(Oc4ccc(NC(=O)C5(C(=O)Nc6ccc(F)cc6)CC5)cc4F)c3s2)nc1,active
5,CCNc1nc(NCC)nc(C(=O)OCCO)n1,active
6,O=C1c2ccccc2C(=O)C1c1ccc(Cl)cc1,inactive
7,C[C@H]1CN([C@@H](C)CO)S(=O)(=O)c2ccc(C#Cc3cccnc3)cc2O[C@@H]1CN(C)C(=O)CN(C)C,inactive
8,CN(C)CCCCNC(=O)[C@@H]1C[C@@H]2C(=O)N[C@@H](CCCC[N+](C)(C)C)C(=O)N2[C@@H]1c1cccc(OCCO)c1,inactive
9,O=C(C=Cc1ccccc1)c1ccc(O)cc1,active
10,Cc1ccc(S(=O)(=O)N(C)C[C@@H]2OCCCC[C@@H](C)Oc3ccc(NC(=O)Nc4ccc(C(F)(F)F)cc4)cc3C(=O)N([C@@H](C)CO)C[C@@H]2C)cc1,inactive
11,COc1cccc(S(=O)(=O)N2C[C@@H](O)COC[C@@H]3O[C@@H](CC(=O)N4CCOCC4)CC[C@H]32)c1,inactive
12,C[C@@H]1CCCCO[C@H](CN(C)Cc2ccc3c(c2)OCO3)[C@@H](C)CN([C@@H](C)CO)C(=O)c2cc(NC(=O)C3CCCCC3)ccc2O1,inactive
13,Nc1cccc2c(=O)[nH][nH]c(=O)c12,inactive
14,C[C@H]1CN([C@@H](C)CO)C(=O)c2c(c3ccccc3n2C)-c2ccccc2CO[C@H]1CN(C)Cc1cccc(F)c1,inactive
15,C[C@@H]1CN([C@@H](C)CO)C(=O)Cc2cc(NC(=O)Nc3ccc(C(F)(F)F)cc3)ccc2O[C@@H]1CN(C)Cc1ccc(Cl)c(Cl)c1,active
16,COc1ccc(NC(=O)Nc2ccc3c(c2)CC(=O)N([C@@H](C)CO)C[C@H](C)[C@@H](CN(C)Cc2ccc(Oc4ccccc4)cc2)O3)cc1,inactive
17,O=S(=O)(O)c1cc(O)ccc1O,active
18,CN(C[C@@H](O)CN)S(=O)(=O)c1ccccc1,inactive
19,O=C(C1CC1)N1CCCN(C(=O)C2CC2)CC1,inactive
20,C[C@H]1CN([C@@H](C)CO)C(=O)c2cc(C#CCN(C)C)cnc2O[C@@H]1CN(C)C(=O)CCN1CCCCC1,inactive
21,CO[C@H]1CN(C)C(=O)c2cc(NS(=O)(=O)CC(F)(F)F)ccc2OC[C@H](C)N(C(=O)c2ccc3c(c2)OCO3)C[C@H]1C,inactive
22,COc1cccc(CNC(=O)C[C@@H]2C=C[C@H](NC(=O)C3CCOCC3)[C@@H](CO)O2)c1,inactive
23,C[C@H]1CN([C@@H](C)CO)C(=O)c2cc(NC(=O)Nc3cccc4ccccc34)ccc2O[C@H]1CN(C)CC1CCCCC1,active
24,Cc1ccc(S(=O)(=O)Nc2ccc3c(c2)C(=O)N([C@@H](C)CO)C[C@H](C)[C@@H](CN(C)C(=O)Nc2cccc4ccccc24)O3)cc1,inactive
